Test results published in PubChem BioAssay AID1159580 (chemical genetic matrix, 2015).
Values joined by “and” are separate entries in the source; they are usually repeats but may differ in a detail not shown here. Equal entries are not always repeated. The campaign covered roughly 5,500 compounds. About 2,000 (36%) were called active. Not shown: some 18% with an inconclusive outcome. No stated cut-off is given here; in the data, active means normalized growth mostly below about 0.91 (no sharp cut-off); inconclusive means no clear call, values can overlap the other calls; inactive means mostly above about 0.92. This is one part of the list.

Test: chemical genetic growth profiling, strain panel (AID 1159580);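 further: tested at 20 µM; growth read once vehicle control cultures reached saturation at 30 °C; 1 = growth at the plate median or of vehicle wells; lower values mean less growth of the strain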
Conditions: S. cerevisiae deletion strains, growth OD

Measured: normalized growth

O=C1c2c(O)cccc2Cc2cccc(O)c21
active: locus YOR270C, strain vph1, hits give low values 0.755 | locus YPL051W, strain arl3, hits give low values 0.914
inactive: locus YAL013W, strain DEP1, hits give low values 1.04 | locus YAL021C, strain ccr4, hits give low values 0.958 | locus YAL026C, strain drs2, hits give low values 0.988 | locus YAL030W, strain snc1, hits give low values 0.986 | locus YBL061C, strain skt5, hits give low values 1 | locus YBR009C, strain hhf1, hits give low values 0.997 | locus YBR021W, strain FUR4, hits give low values 1 | locus YBR023C, strain chs3, hits give low values 0.988 | locus YBR171W, strain sec66, hits give low values 0.975 | locus YBR229C, strain ROT2, hits give low values 0.998 | locus YBR231C, strain swc5, hits give low values 0.981 | locus YBR279W, strain paf1, hits give low values 0.966 | locus YCL011C, strain gbp2, hits give low values 0.973 | locus YCL016C, strain dcc1, hits give low values 1.03 | locus YCL029C, strain bik1, hits give low values 0.992 | locus YCL061C, strain MRC1, hits give low values 0.978 | locus YCL069W, strain vba3, hits give low values 1.01 | locus YCR088W, strain abp1, hits give low values 1.01 | locus YDL005C, strain med2, hits give low values 0.978 | locus YDL035C, strain GPR1, hits give low values 1.02 | locus YDL040C, strain nat1, hits give low values 0.999 | locus YDL074C, strain BRE1, hits give low values 1.04 | locus YDL101C, strain DUN1, hits give low values 1.01 | locus YDL134C, strain PPH21, hits give low values 1.02 | locus YDL185W, strain tfp1, hits give low values 0.999 | locus YDL192W, strain arf1, hits give low values 0.994 | locus YDR001C, strain nth1, hits give low values 0.988 | locus YDR069C, strain doa4, hits give low values 0.946 | locus YDR101C, strain arx1, hits give low values 0.99 | locus YDR137W, strain rgp1, hits give low values 0.848 | locus YDR159W, strain sac3, hits give low values 0.982 | locus YDR162C, strain NBP2, hits give low values 1.03 | locus YDR195W, strain ref2 1.11 | locus YDR297W, strain sur2, hits give low values 1.01 | locus YDR318W, strain mcm21, hits give low values 0.994 | locus YDR334W, strain swr1, hits give low values 0.936 | locus YDR335W, strain msn5, hits give low values 0.999 | locus YDR388W, hits give low values 0.992 | locus YDR392W, strain spt3, hits give low values 0.986 | locus YDR502C, strain sam2, hits give low values 1.01 | locus YEL003W, strain gim4, hits give low values 1.03 | locus YEL037C, strain rad23, hits give low values 1 | locus YEL061C, strain CIN8 (second series), hits give low values 0.986 | locus YEL061C, strain CIN8, hits give low values 1 | locus YER015W, strain faa2, hits give low values 1.01 | locus YER016W, strain bim1, hits give low values 1.01 | locus YER110C, hits give low values 0.997 | locus YER111C, strain swi4, hits give low values 1.01 | locus YER155C, strain BEM2 (second series), hits give low values 0.957 | locus YER155C, strain BEM2, hits give low values 0.997 | locus YER167W, strain BCK2, hits give low values 1 | locus YFR010W, strain ubp6, hits give low values 0.957 | locus YGL078C, strain dbp3, hits give low values 0.992 | locus YGL086W, strain mad1, hits give low values 1 | locus YGL167C, strain pmr1, hits give low values 0.962 | locus YGL173C, strain kem1, hits give low values 0.996 | locus YGL227W, strain vid30, hits give low values 0.976 | locus YGL240W, strain doc1, hits give low values 0.985 | locus YGL248W, strain PDE1, hits give low values 1.02 | locus YGL253W, strain hxk2, hits give low values 0.963 | locus YGR078C, strain PAC10, hits give low values 1.03 | locus YGR135W, strain pre9, hits give low values 0.999 | locus YGR252W, strain gcn5, hits give low values 1.02 | locus YHR013C, strain ard1, hits give low values 1 | locus YHR027C, strain rpn1, hits give low values 0.976 | locus YHR030C, strain SLT2, hits give low values 1.01 and 1.06 | locus YHR079C, strain IRE1 (second series), hits give low values 0.994 | locus YHR079C, strain IRE1, hits give low values 1.08 | locus YHR094C, strain hxt1, hits give low values 0.993 | locus YHR129C, strain ARP1, hits give low values 1.01 | locus YHR142W, strain chs7, hits give low values 1.02 | locus YHR200W, strain rpn10, hits give low values 1 | locus YIL066C, strain RNR3, hits give low values 1.02 | locus YIL073C, strain SPO22, hits give low values 1.03 | locus YIL125W, strain kgd1, hits give low values 1 | locus YIR030C, strain dcg1, hits give low values 0.992 | locus YJL092W, strain hpr5, hits give low values 1.01 | locus YJL095W, strain BCK1 (second series), hits give low values 0.967 | locus YJL095W, strain BCK1, hits give low values 1.05 and 1.06 | locus YJL115W, strain asf1, hits give low values 0.982 | locus YJL129C, strain trk1, hits give low values 1.05 | locus YJL134W, strain LCB3, hits give low values 1.01 | locus YJL154C, strain vps35, hits give low values 0.988 | locus YJL164C, strain tpk1, hits give low values 1.02 | locus YJL166W, strain qcr8, hits give low values 0.984 | locus YJL168C, strain set2, hits give low values 0.99 | locus YJL187C, strain SWE1 (second series), hits give low values 1.02 | locus YJL187C, strain SWE1, hits give low values 1 | locus YJR043C, strain POL32, hits give low values 1.06 | locus YJR066W, strain TOR1, hits give low values 0.994 | locus YJR075W, strain HOC1, hits give low values 1.03 | locus YKL009W, strain mrt4, hits give low values 1.01 | locus YKL068W, hits give low values 0.99 | locus YKL085W, strain MDH1 (second series), hits give low values 0.994 | locus YKL085W, strain MDH1, hits give low values 0.994 | locus YKL160W, strain elf1, hits give low values 1 | locus YKR001C, strain vps1, hits give low values 1.01 | locus YKR026C, strain gcn3, hits give low values 0.991 | locus YKR091W, strain srl3, hits give low values 0.985 | locus YLL001W, strain dnm1, hits give low values 1 | locus YLL026W, hits give low values 1 | locus YLL041C, strain sdh2, hits give low values 0.997 | locus YLR027C, strain aat2, hits give low values 1.03 | locus YLR039C, strain RIC1, hits give low values 1.24 | locus YLR058C, strain SHM2, hits give low values 1.01 | locus YLR102C, strain apc9, hits give low values 0.995 | locus YLR113W, strain HOG1, hits give low values 1.13 | locus YLR221C, strain rsa3, hits give low values 0.985 | locus YLR258W, strain gsy2, hits give low values 0.976 | locus YLR262C, strain YPT6 (second series), hits give low values 0.862 | locus YLR262C, strain YPT6, hits give low values 1.28 | locus YLR268W, strain sec22, hits give low values 1.02 | locus YLR320W, strain mms22, hits give low values 0.996 | locus YLR330W, strain CHS5, hits give low values 1 | locus YLR342W, strain FKS1 (second series), hits give low values 1.01 | locus YLR342W, strain FKS1, hits give low values 0.996 | locus YLR357W, strain rsc2, hits give low values 0.921 | locus YLR370C, strain arc18, hits give low values 0.985 | locus YLR371W, strain rom2, hits give low values 1 | locus YLR384C, strain iki3, hits give low values 0.974 | locus YLR418C, strain cdc73, hits give low values 1.11 | locus YML016C, strain PPZ1, hits give low values 1 | locus YML032C, strain rad52, hits give low values 0.996 | locus YML120C, strain ndi1, hits give low values 1.02 | locus YML124C, strain tub3, hits give low values 0.988 | locus YMR058W, strain fet3, hits give low values 0.999 | locus YMR078C, strain ctf18, hits give low values 0.999 | locus YMR125W, strain sto1, hits give low values 0.988 | locus YMR129W, hits give low values 0.995 | locus YMR205C, strain PFK2, hits give low values 1.03 | locus YMR223W, strain ubp8, hits give low values 1 | locus YMR231W, strain pep5, hits give low values 0.976 | locus YMR263W, strain SAP30, hits give low values 1.02 | locus YMR307W, strain GAS1, hits give low values 0.997 | locus YNL067W, strain RPL9B, hits give low values 1.04 | locus YNL071W, strain lat1, hits give low values 1.02 | locus YNL183C, strain NPR1, hits give low values 1 | locus YNL209W, strain ssb2, hits give low values 1 | locus YNL233W, strain BNI4, hits give low values 1.05 | locus YNL248C, strain rpa49, hits give low values 0.906 | locus YNL250W, strain rad50, hits give low values 0.99 | locus YNL271C, strain bni1, hits give low values 0.989 | locus YNL298W, strain CLA4, hits give low values 0.985 | locus YNL307C, strain MCK1, hits give low values 1.01 | locus YNL322C, strain KRE1 (second series), hits give low values 0.988 | locus YNL322C, strain KRE1, hits give low values 1 | locus YNR049C, strain mso1, hits give low values 1.01 | locus YNR052C, strain pop2, hits give low values 0.993 | locus YOL012C, strain htz1 0.791 | locus YOL147C, strain pex11, hits give low values 0.997 | locus YOR001W, strain rrp6, hits give low values 0.979 | locus YOR061W, strain CKA2, hits give low values 1.01 | locus YOR069W, strain VPS5, hits give low values 1.01 | locus YOR070C, strain gyp1, hits give low values 1.03 | locus YOR080W, strain dia2, hits give low values 1 | locus YOR083W, strain WHI5, hits give low values 0.954 | locus YOR106W, strain vam3, hits give low values 0.898 | locus YOR136W, strain idh2, hits give low values 0.993 | locus YOR144C, strain elg1, hits give low values 0.996 | locus YOR184W, strain ser1, hits give low values 1.02 | locus YOR231W, strain MKK1, hits give low values 1.07 | locus YOR265W, strain rbl2, hits give low values 0.996 | locus YOR290C, strain snf2, hits give low values 1.02 | locus YOR316C, strain cot1, hits give low values 0.997 | locus YPL078C, strain atp4, hits give low values 1.01 | locus YPL106C, strain sse1, hits give low values 0.919 | locus YPL240C, strain hsp82, hits give low values 0.991 | locus YPL256C, strain CLN2, hits give low values 1.17 | locus YPR119W, strain clb2, hits give low values 0.988 | locus YPR141C, strain kar3, hits give low values 0.993 | locus YPR163C, strain tif3, hits give low values 0.997 | locus YPR167C, strain met16, hits give low values 1 | strain wtn01, hits give low values 0.999
